PubChem BioAssay AID488954 (The Scripps Research Institute Molecular Screening Center, 2010)
This is one part of the list. The source made the active and inactive calls.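 The calls were made as follows: active = mean activation above a set limit carried over from the earlier primary screen (cut at about 22% in these data); inactive = the rest.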

Each compound was assayed against Caspase-3 (Homo sapiens) (UniProt P42574) (assay: procaspase-3 activation, retest of hits – biochemical, absorbance, PC-3 D3A mutant, triplicate, confirmation (AID 488954)). Conditions: recombinant PC-3 D3A, Ac-DEVD-pNA absorbance 405 nm; at 8.5 µM; active compounds read high; 100% is higher-enzyme control.
Sequence of Caspase-3 (Homo sapiens) (P42574 whole entry D9A/D28A/D175A): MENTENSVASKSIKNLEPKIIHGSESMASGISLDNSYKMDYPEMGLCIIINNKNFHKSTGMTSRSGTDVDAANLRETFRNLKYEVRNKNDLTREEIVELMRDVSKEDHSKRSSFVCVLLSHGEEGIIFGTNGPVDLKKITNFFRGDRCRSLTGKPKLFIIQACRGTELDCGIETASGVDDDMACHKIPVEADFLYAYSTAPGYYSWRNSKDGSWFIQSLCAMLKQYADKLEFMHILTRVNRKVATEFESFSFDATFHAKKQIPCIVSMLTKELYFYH

| Compound | activation |
| --- | --- |
| COC(=O)Cc1cc(=O)oc2c(C)c(O)ccc12 | -12.9% (inactive) |
| COc1ccc(-c2sc3ccc(OC)cc3c2C#Cc2ccccn2)cc1 | 14.4% (inactive) |
| CN1CCN(CCCNC(=O)c2ccc(/C=C3\Oc4ccccc4N(Cc4ccc(Cl)cc4)C3=O)cc2)CC1 | -14.8% (inactive) |
| COC(=O)c1cnc(Nc2cc(C)ccc2OC)c2ccccc12 | -14.1% (inactive) |
| COc1ccccc1NS(=O)(=O)c1ccc(C(=O)N2CCN(c3ccccc3O)CC2)cc1 | 5.8% (inactive) |
| Oc1ccccc1C1=NN(c2ccccc2)C(c2ccccc2)C1 (stereo unspecified) | -13.4% (inactive) |
| Cc1nn(C)cc1CNC(=O)Nc1ccc(Cl)cc1 | 3.2% (inactive) |
| O=C(CCNS(=O)(=O)c1ccccc1C(F)(F)F)NCc1ccc2c(c1)OCO2 | 5.75% (inactive) |
| COc1ccc(CCNC(=O)COC(=O)c2ccc[nH]c2=O)cc1 | 5.06% (inactive) |
| COc1ccc2nc(Nc3nc4ccc(NC(C)=O)cc4s3)sc2c1 | -1.02% (inactive) |
| CCOc1ccc2nc(NCCNS(=O)(=O)c3ccccc3)c(C#N)cc2c1 | -14.1% (inactive) |
